Consider 40 compounds from PubChem BioAssay (EPA / NIEHS).

Results filed as inconclusive are left out. Calls of active or inactive are those of the source. Rule for the calls: active = hit-call score of the fitted dose curve at least 0.9, where 1 is the maximum; inconclusive = response in the unintended direction; inactive = score below 0.9.

Sequence of human Vitamin D Receptor (VDR), VDR (gene 7421) (P11473 whole entry, looked up, the tested form may be a part): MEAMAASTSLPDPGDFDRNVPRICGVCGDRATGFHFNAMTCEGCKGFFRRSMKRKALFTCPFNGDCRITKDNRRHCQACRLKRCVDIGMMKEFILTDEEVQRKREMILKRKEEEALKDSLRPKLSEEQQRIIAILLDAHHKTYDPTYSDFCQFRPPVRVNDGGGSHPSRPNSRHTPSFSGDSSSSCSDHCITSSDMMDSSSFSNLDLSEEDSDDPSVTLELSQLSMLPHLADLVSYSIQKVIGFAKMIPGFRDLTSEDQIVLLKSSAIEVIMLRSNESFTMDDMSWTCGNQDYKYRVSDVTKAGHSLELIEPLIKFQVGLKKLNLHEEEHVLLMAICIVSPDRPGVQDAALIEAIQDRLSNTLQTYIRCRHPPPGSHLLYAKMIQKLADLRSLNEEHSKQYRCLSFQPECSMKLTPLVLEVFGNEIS

The assay addresses human Vitamin D Receptor (VDR), VDR (gene 7421) (UniProt P11473). The assay can be described thus: ATG_VDR_TRANS: Attagene TRANS-FACTORIAL HepG2 Assay for human Vitamin D Receptor (VDR) (AID 2283022). The method in brief: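 Steps: transfect HepG2 with GAL4-UAS-driven reporter constructs; dose compounds 24 h; isolate RNA, reverse-transcribe, PCR-amplify with 6-FAM-labelled primer extension and HpaI digestion; quantify fragments by capillary electrophoresis relative to DMSO.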
Consider `COc1nc(C)nc(N)n1`, for which the outcome was inactive.
Next, `CC(O)C(C)O` (stereo not given): “inactive”; `CCCCc1ccc(N)cc1`: “inactive”; `CC1=CCC(O)(C(C)C)CC1` (stereo not given): “inactive”.
As to `COC(=O)Cc1cccc2ccccc12`, the compound was called inactive.
Next, `Cc1c(Cl)c(=O)oc2cc(O)ccc12`: “inactive”; `CC(C)=CCC[C@H](C)CC=O`: “inactive”.
For `Cc1ncc([N+](=O)[O-])n1C`, the result was inactive.
Next, `C=COCCOCCOCCOC=C`: “inactive”; `CC(C)=CCCC(C)=CCCC(C)=CCO`: “inactive”; `Nc1nc2ccc([N+](=O)[O-])cc2s1`: “inactive”.
Next, `Cc1ccc(C(=O)c2cc(O)c(O)c([N+](=O)[O-])c2)cc1`: “inactive”.
Next, `O=Nc1ccc(Nc2ccccc2)cc1`: “inactive”; `O=C(O)c1cccc(C(F)(F)F)c1`: “inactive”.
Consider `CCC(=O)OCCC(C)CCC=C(C)C` (stereo not given), for which the call was inactive.
`c1ccc(CCCc2ccccn2)cc1`: the compound was classed as inactive.
To `CC(=O)OCc1ccc2c(c1)OCO2` belongs “inactive”; to `CC(C)(C)c1n[nH]c(=S)n(N)c1=O`, “inactive”.
To `CCCc1c(OCCCOc2ccc(OCC(=O)O)cc2)ccc(C(C)=O)c1O` belongs “inactive”.
To `Nc1cc(Cl)c(O)c(Cl)c1` belongs “inactive”; to `CC(CCO)CCCC(C)(C)O` (stereo not given), “inactive”.
Turning to `CC(C)CCCCCCCOC(=O)c1ccc(C(=O)OCCCCCCCC(C)C)c(C(=O)OCCCCCCCC(C)C)c1`, the compound was classed as inactive.
For `COc1cccc(OC)c1`, the outcome was inactive.
To `CC1=CCC2C(C1)C2(C)C` (stereo not given) belongs “inactive”.
Next, `CCCC1CCC(=O)O1` (stereo not given): “inactive”.
Next, `C=C(C)C(=O)NCCCN(C)C`: “inactive”; `Nc1cccc(S(=O)(=O)c2cccc(N)c2)c1`: “inactive”.
As for `c1cc(C(c2ccc(OCC3CO3)cc2)c2ccc(OCC3CO3)cc2)ccc1OCC1CO1` (stereo not given), the call was inactive.
`CCCCCCCCCCCCCCCC(=O)O`: the result was inactive.
To `CC(c1cc2ccccc2s1)N(O)C(N)=O` (stereo not given) belongs “inactive”; to `COC(=O)OC`, “inactive”; to `CCOC(=O)c1ccccc1OC`, “inactive”.
Next, `O=C(Oc1ccccc1)c1ccc(O)cc1`: “inactive”; `O=S(=O)(O)c1cccc2c(S(=O)(=O)O)cccc12`: “inactive”; `CC(CCO)CCc1ccccc1` (stereo not given): “inactive”.
To `COc1ccc(O)cc1` belongs “inactive”; to `CCN(CC)c1ccc(C(=C2C=CC(=[N+](CC)CC)C=C2)c2ccc(S(=O)(=O)O)cc2S(=O)(=O)[O-])cc1`, “inactive”.
As to `CN(C)CCCN`, the call was inactive.
Next, `Cc1c(N(C)C)c(=O)n(-c2ccccc2)n1C`: “inactive”; `O=C1C(c2[nH]c3ccc(S(=O)(=O)O)cc3c2O)=Nc2ccc(S(=O)(=O)O)cc21`: “inactive”.
